High-throughput results deposited in PubChem by Broad Institute.
aSyn 5UTR act = Activators via SNCA 5'UTR binding, MLPCN | alpha-synuclein 5'UTR reporter, activators screen | activity score, % (tested at 7.5 µM), hits read low | 300,000 compounds, 7.1% hits; in the data active = activity score below about -60%
Of the large screens only hits and unclear results are named; the others gave an inactive call. This excerpt belongs to a sample that is enriched for hits.

CC(=O)Nc1cc2nn(-c3ccccc3)nc2cc1Cl	aSyn 5UTR act -122.8
c1ccc(-c2nc3c([nH]2)CCc2nonc2-3)cc1	aSyn 5UTR act -66.1
COc1cccc(C(=O)/C=C/Nc2cc(C)ccc2O)c1	aSyn 5UTR act -261
COc1ccc(-c2csc(NC(=O)C3CCCO3)n2)cc1 (centres undefined)	aSyn 5UTR act -102
Cc1cc2oc(=O)cc(CN3CCC(C)CC3)c2c(C)c1Cl	aSyn 5UTR act -87.9
Cn1cnc2c(N/N=C/c3cccs3)ncnc21	aSyn 5UTR act -67
O=C(Nc1ccc(C(F)(F)F)cc1)c1ccc2ncsc2c1	aSyn 5UTR act -167.3
Cc1cc(C(=O)N/N=C/c2cccc3ccccc23)c(C)o1	aSyn 5UTR act -62.0
CC(Oc1ccc2c(c1)c1ccnc3c4ccccc4c(=O)n2c13)C(=O)NCCN1CCOCC1 (centres undefined)	aSyn 5UTR act -76
O=C(NC(=S)Nc1ncccn1)c1ccccc1Cl	aSyn 5UTR act -181.2
CCOC(=O)N1CCN(/C=C(\C#N)c2nc3ccccc3s2)CC1	aSyn 5UTR act -94
O=C(Nc1ccc(Cl)cn1)c1ccc(COc2ccccc2Br)o1	aSyn 5UTR act -116.7
c1ccc(CSc2nnc(-c3ccco3)o2)cc1	aSyn 5UTR act -97
CCC(C)OC(=O)n1ccc(C(=O)Nc2nccs2)n1 (centres undefined)	aSyn 5UTR act -69
COc1ccc(Cl)cc1C(=O)O/N=C(\N)c1ccccn1	aSyn 5UTR act -159
CCOC(=O)Nc1nnc(/C=C/c2ccc(OC)cc2)s1	aSyn 5UTR act -94
O=C(Nc1ccc2ccccc2c1)c1onc2c1CCCC2	aSyn 5UTR act -71
COc1ccc(OCCOC(=O)c2cccc(-n3cnnn3)c2)cc1	aSyn 5UTR act -81
O=C(/C=C/Nc1ccccc1C(F)(F)F)c1ccco1	aSyn 5UTR act -321
O=C(/C=C/c1ccc(OCCCF)cc1)Nc1ccnc(-c2ccncc2)n1	aSyn 5UTR act -209
Cc1ccc(C(=O)NCCc2csc(C)n2)cc1	aSyn 5UTR act -80.7
Cc1cc(C(=O)OCC(=O)N2CCc3ccccc32)c(C)o1	aSyn 5UTR act -162.9
CCc1cccc2c1Sc1ccccc1CC2N1CCNCC1 (centres undefined)	none
O=C(COC(=O)c1ccc2[nH]c3c(c2c1)CCCC3)Nc1ccccc1	aSyn 5UTR act -64
CCOc1ccc(N(C(=O)c2cc3ccccc3oc2=O)C2C=CS(=O)(=O)C2)cc1 (centres undefined)	aSyn 5UTR act -88
O=c1c(-c2ccc(F)cc2)coc2cc(O)ccc12	aSyn 5UTR act -94
O=C(CCl)NN1C(=O)NC2(CCCCC2)C1=O	aSyn 5UTR act -76
O=C(Nc1nccs1)c1ccc(COc2c(F)c(F)cc(F)c2F)cc1	aSyn 5UTR act -107.3
CCOC(=O)c1sc(Nc2nc3c(OC)cccc3s2)nc1C	aSyn 5UTR act -164
Cc1ccnc(Nc2nc(-c3ccc(O)c(O)c3)cs2)c1	aSyn 5UTR act -148
O=C(NCC1CCCN(C(=O)c2cscn2)C1)c1ccccc1Cl (centres undefined)	aSyn 5UTR act -78
COc1cc2ccccc2cc1C(=O)Nc1nccs1	aSyn 5UTR act -256
COc1cccc(/C=N/Nc2cc(Cl)nc(C)n2)c1O	aSyn 5UTR act -100
COc1ccccc1-c1nnc(Nc2nc3c(OC)cccc3s2)o1	none
N#Cc1ccccc1NC(=O)COc1ccc2c(c1)OCO2	aSyn 5UTR act -130
O=C(NCCCN1CCCCC1)c1ccc2c(=O)n(CCc3ccccc3)c(=O)[nH]c2c1	aSyn 5UTR act -82.1
O=C1CC(c2ccco2)CC2=C1C1c3ccccc3C(=O)N1c1ccccc1N2 (centres undefined)	aSyn 5UTR act -114
Cc1ccnc(SCc2nc3ccccc3s2)n1	aSyn 5UTR act -181
COc1ccc(-n2c(SCC(=O)Nc3ccc(Br)cc3)nc(O)cc2=O)cc1	aSyn 5UTR act -119
N=c1c2c(n(Cc3ccc(Br)cc3)c3c1CCC3)CCCC2	none
CCOc1ccc(NC(=O)n2ncc3c(C)cccc32)cc1	aSyn 5UTR act -178.7
COCCn1c(SCc2nc3ccccc3s2)nc2ccccc21	aSyn 5UTR act -144
Cc1cccc(N/C=C/C(=O)c2ccc(Cl)cc2)c1	aSyn 5UTR act -157
CC(NC(=O)c1cc(COc2c(F)cccc2F)on1)c1cnn(-c2ccccc2)c1 (centres undefined)	aSyn 5UTR act -91
C/C(=N\NC(=O)c1ccc([N+](=O)[O-])cc1Cl)c1ccccc1	aSyn 5UTR act -148
CCC1(C)Cc2c(sc3nc(SC)n(Cc4ccccc4)c(=O)c23)CO1 (centres undefined)	aSyn 5UTR act -118
CC(C)C(=O)Nc1ccc2oc(-c3cc(F)c(F)cc3Cl)nc2c1	aSyn 5UTR act -153.7
O=C1/C(=C\c2ccco2)NC(=S)N1c1ccccc1	aSyn 5UTR act -84
O=C(/C=C/c1ccccc1)Nc1cccnc1Cl	aSyn 5UTR act -84
COc1ccc(C2Nc3ccccc3C(=O)N2c2ccc(C)cc2)cc1COc1ccccn1 (centres undefined)	aSyn 5UTR act -97.4
CC(=O)N1CCC(=NNc2nc3ccccc3s2)CC1	aSyn 5UTR act -215
O=C(NCc1cccnc1)NC1(C(F)(F)F)Oc2ccccc2O1	aSyn 5UTR act -66.5
O=c1c(-c2ccc(F)cc2)coc2c3c(ccc12)OCCO3	aSyn 5UTR act -128
CC(=O)c1ccc(N2CCN(C(=O)c3ccco3)CC2)c(F)c1	aSyn 5UTR act -98
O=C(Nc1cccc(F)c1)c1ccc2c(c1)OCCO2	aSyn 5UTR act -111
COc1ccc2oc(=O)c(-c3csc(Nc4cccc(O)c4)n3)cc2c1	aSyn 5UTR act -76
CSc1ccc(C2Nc3ccccc3-c3cc(C)nn32)cc1 (centres undefined)	aSyn 5UTR act -101
CCOc1cc(NC(=S)N2CCC(C(N)=O)CC2)c(C(=O)OC)cc1OCC	none
CN(C(=O)c1cc(-c2ccccc2)on1)C1CCCCC1	aSyn 5UTR act -187.8
Cc1ccc(-n2c(C)nc3c(cnn3-c3ccc(C)c(C)c3)c2=O)cc1C	aSyn 5UTR act -101
COc1ccc(-c2csc(NNC3=NCCCCC3)n2)cc1	aSyn 5UTR act -63
O=C(N/N=C/c1ccc(Br)s1)c1ccccn1	aSyn 5UTR act -96
O=C(N=C1N=C2C=CC=CN2Cc2ccccc21)c1ccc(S(=O)(=O)N2CCOCC2)cc1	aSyn 5UTR act -143
Cc1ccsc1/C=C1\CCc2ccccc2C1=O	aSyn 5UTR act -165
Cc1c(-c2ccccc2)[n+](=O)c(-c2ccc(Br)cc2)c(C)n1[O-]	aSyn 5UTR act -101.7
O=C(Nc1ccc(Cl)cn1)c1cc2c(s1)-c1ccccc1OC2	aSyn 5UTR act -111
Cc1ccc(O)c(-n2nc3ccccc3n2)c1	aSyn 5UTR act -134
Cc1ccc(NC(=O)c2ccc(NCCCN3CCC(C)CC3)c([N+](=O)[O-])c2)c(C)c1	aSyn 5UTR act -63.2
Cc1ccc(NC(=O)C(C)OC(=O)c2n[nH]c3ccccc23)cc1 (centres undefined)	aSyn 5UTR act -71
CCC(C)c1ccc(N(C(=O)c2ccco2)C(C(=O)NC2CCCC2)c2cccnc2)cc1 (centres undefined)	aSyn 5UTR act -115.0
Oc1ccc(N=Nc2ccccc2)cc1	aSyn 5UTR act -145
COc1cc(Cl)ccc1OCc1cc(C(=O)N(C)CC2CCCCO2)no1 (centres undefined)	aSyn 5UTR act -138.9
CN(C)CCn1c2ccccc2c2nc3ccc([N+](=O)[O-])cc3cc21	none
O=C(Nc1ccccc1)c1ccc(-c2ccccc2Cl)o1	aSyn 5UTR act -178
Nc1nc(Nc2ccc(Cl)cc2)nc(NCc2ccco2)c1[N+](=O)[O-]	aSyn 5UTR act -74.6
COc1cccc(NC(=O)NCc2ccccc2Cl)c1	aSyn 5UTR act -72.9
CCCN1CCN(c2ncnc3c2nnn3Cc2ccccc2)CC1	aSyn 5UTR act -69
CC1(c2ccc(NC(=O)c3ccccc3F)cc2)CC1(Cl)Cl (centres undefined)	aSyn 5UTR act -195
CC(=O)c1cccc2c(O)c(C3=Nc4ccccc4C3=O)[nH]c12	aSyn 5UTR act -122.2
CS(=O)(=O)NNC(=O)Cn1nnc(-c2ccc(OCc3ccccc3Cl)cc2)n1	aSyn 5UTR act -107
O=C1C2C3C=CC(C3)C2C(=O)N1c1ccc(-c2nc3ccccc3o2)cc1 (centres undefined)	aSyn 5UTR act -152
